Unmarked numbers belong to inactive results. Active and inactive are the calls of the source.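 How the source made its calls: active means cell event count below 40, meaning activity score above 60 where score is 100 minus count; inactive means the rest.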

A short description of this assay: cytotoxicity in LNCaP prostate cells – cell-based, cell event count, single point, cytotoxicity control for prostate differentiation activator project, confirmation (AID 1076).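 Further: counts scatter-gated live cells after medium removal discards detached dead cells.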 Particulars: LNCaP cell loss, flow cytometry event count, 4 d; at 100 µM; hits give low values. A general note: In flow cytometry, cells or beads pass a laser one at a time.
Take `COC(=O)c1ccc2c(=O)n(Cc3ccco3)c(SCC(=O)Nc3ccc(C)c(Cl)c3)nc2c1`: the cell event count was 138.

Consider `COC(=O)c1cc(-c2ccccc2)sc1NC(=O)c1cc(C)on1`, for which the cell event count was 10 (active). With `Cc1oc(-c2ccccc2F)nc1CN1CCC(C(=O)NCCC2=CCCCC2)CC1`, the cell event count was 17. The same measure for `O=C(CCN1C(=O)COc2ccccc21)NCCCN1CCN(c2ccc(F)cc2)CC1`: 117; for `O=C(NCCc1c[nH]c2ccccc12)C(F)(F)C(F)F`: 111.

Turning to `Cc1ccc(Nc2cc(=O)n(C3CCCCC3)c(=O)[nH]2)cc1C`, the cell event count is 3 (active). Regarding `Cc1nc(NCCNC(=O)c2ccco2)c2c(C)c(C)sc2n1`, the cell event count was 83. To `CCN1C=C(Cc2cccs2)C2=C(C1)C(c1cccs1)C(C#N)=C(N)O2` (stereo not given) belongs 40. As to `CCOC(=O)N1CCN(C(=O)C2CCN(Cc3nc(-c4ccccc4C)oc3C)CC2)CC1`, the cell event count is 111.

As for `CN(CCNC(=O)C1CC(=O)N(c2ccc(F)c(Cl)c2)C1)Cc1ccccc1` (stereo not given), the cell event count was 79.

`Cc1ccc(-c2noc(CCC(=O)NCCCN3CCN(c4cccc(Cl)c4)CC3)n2)cc1`: the cell event count is 22. To `Cc1ccccc1-c1nc(CN2CCC(C(=O)NCc3cccnc3)CC2)c(C)o1` belongs 268. With `COCCNC(=O)CC(NS(=O)(=O)c1ccc(NC(C)=O)cc1)C(C)C` (stereo not given), the cell event count was 79. On to `CCOC(=O)C1=C(C)Nc2nc(SC)nn2C1c1ccc(C(=O)OC)cc1` (stereo not given), for which the cell event count was 326. Regarding `COc1ccc(-c2cc(C(=O)NCc3ccc(Cl)cc3)no2)cc1OC`, the cell event count is 172.

Source of the values: PubChem BioAssay AID1076 (NMMLSC, 2008).
